# In PubChem BioAssay (NCATS):
# Where “and” joins values, the source holds several entries; their conditions need not be identical. Identical values can stand only once. A number with no mark means an inactive call. Results filed as inconclusive are left out. Calls of active or inactive are those of the source. Unless noted, calls follow the shape of the dose curve; as a rule, active = well fitted curve in either direction with a large enough effect (not every such curve was filed as active); inconclusive = small, poorly fitted or top-dose-only effect, or another doubt; inactive = flat fitted curve, though single readings scatter. Peptide text beside a SMILES is read from it.
# How the values were obtained:
# [1] = AP1 Signaling Pathway (AID 357);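 also: ME-180 reporter cells stimulated with EGF at its EC50 level; % is scaled to controls: 0 for no effect and ±100 for the full control effect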
# Method in brief: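 Modulation of EGF-driven AP-1 transcription was assessed with a beta-lactamase reporter in ME-180 cells. Compound and EC50 EGF were co-incubated 5 hours at 37 °C before 2.5-hour CCF4 loading at room temperature and dual-emission reading.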
# [2] = Stat Signaling Pathway (AID 446);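 also: ME-180 cervical cancer cells given 40 pM IL-6 alongside compound; SIE-controlled beta-lactamase reporter measured as 460/530 nm FRET emission ratio; % is scaled to controls: 0 for no effect and ±100 for the full control effect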
# Method in brief: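 ME-180 SIE-bla cells; overnight plating; cpd + IL-6 40 pM, 5 h, 37 C; LiveBLAzer 2.5 h RT; 460/530 nm emission ratio. Normalized to 300 pM IL-6 and 125 nM JAK inhibitor controls.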
# [3] = biological target: Glucocorticoid receptor (Homo sapiens) (UniProt P04150); assay: GR-GFP Redistribution (AID 450;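 active = compounds whose dose series gives a full or clear partial fitted curve of increased nuclear translocation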; also: potency is read from the fitted curve at half-maximal effect); conditions: U2OS GR-GFP nuclear translocation, laser cytometry, 2 h
# Chain of Glucocorticoid receptor (Homo sapiens) (P04150 whole entry, looked up, the tested form may be a part): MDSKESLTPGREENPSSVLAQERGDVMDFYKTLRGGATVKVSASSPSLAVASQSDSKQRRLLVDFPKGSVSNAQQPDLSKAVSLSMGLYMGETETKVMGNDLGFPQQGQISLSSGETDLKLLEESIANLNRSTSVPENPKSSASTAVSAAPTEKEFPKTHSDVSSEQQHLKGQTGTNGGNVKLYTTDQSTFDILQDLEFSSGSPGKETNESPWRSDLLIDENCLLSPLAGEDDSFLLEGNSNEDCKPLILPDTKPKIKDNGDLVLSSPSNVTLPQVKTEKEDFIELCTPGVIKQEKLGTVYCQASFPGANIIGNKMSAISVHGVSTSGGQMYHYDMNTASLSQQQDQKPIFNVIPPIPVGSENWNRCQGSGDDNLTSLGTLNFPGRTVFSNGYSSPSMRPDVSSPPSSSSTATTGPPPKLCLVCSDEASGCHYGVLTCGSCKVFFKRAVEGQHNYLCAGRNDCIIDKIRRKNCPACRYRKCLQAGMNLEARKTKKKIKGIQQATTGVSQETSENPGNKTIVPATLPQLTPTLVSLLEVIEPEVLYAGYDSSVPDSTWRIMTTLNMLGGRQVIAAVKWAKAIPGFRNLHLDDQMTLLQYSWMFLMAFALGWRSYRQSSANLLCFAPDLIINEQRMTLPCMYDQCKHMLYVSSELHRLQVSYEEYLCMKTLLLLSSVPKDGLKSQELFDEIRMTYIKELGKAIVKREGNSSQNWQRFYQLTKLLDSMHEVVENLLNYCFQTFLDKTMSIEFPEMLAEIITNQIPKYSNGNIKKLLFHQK
# [4] = Cell Viability - Hek293 (AID 427;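 active = compounds whose dose-response curve shows a full or clear partial loss of cell viability, called from curve shape rather than a numeric limit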;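 also: potency is read from the fitted curve at half-maximal effect; cells exposed to compound for 40 hours at 37 °C before reading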); conditions: qHTS
# Method in brief: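 Luminescent ATP read-out (CellTiter-Glo, 20 min RT) after 40 hr compound exposure at 37 °C in complete medium. Signal normalized to DMSO (basal) and 100 uM tamoxifen (100% inhibition); concentration-response fitted with the standard Hill equation to give AC50.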
# [5] = Cell Viability - HepG2 (AID 433; calls by dose curve;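 also: potency is read from the fitted curve at half-maximal effect; potency for ATP loss meaning cytotoxicity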); conditions: qHTS
# Method in brief: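 Read-out is luciferase-based quantitation of cellular ATP as a measure of viable HepG2 cells after 40 h treatment at 37 °C. Signal decrease is scaled between DMSO-only and 100 uM tamoxifen controls, with AC50 fitted by the Hill equation.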
# [6] = Cell Viability - MRC5 (AID 434; calls by dose curve;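 also: potency is read from the fitted curve at half-maximal effect; potency reflects cytotoxicity seen as loss of intracellular ATP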); conditions: MRC5 lung fibroblast viability, qHTS
# Method in brief: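 MRC5 normal human lung fibroblasts, 1500 cells/well, exposed to compound for 40 hr at 37 C. Cellular ATP was read by CellTiter-Glo luminescence; data normalized to DMSO and 100 uM tamoxifen, with AC50 from Hill fits.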
# [7] = biological target: Cytochrome P450 1A2 (Homo sapiens) (UniProt P05177); assay: p450-cyp1a2 (AID 410; calls by dose curve; also: potency is read from the fitted curve at half-maximal effect;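 as to activity change, negative = inhibition: -100% = full effect of reference inhibitor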)
# Chain of Cytochrome P450 1A2 (Homo sapiens) (P05177 whole entry, looked up): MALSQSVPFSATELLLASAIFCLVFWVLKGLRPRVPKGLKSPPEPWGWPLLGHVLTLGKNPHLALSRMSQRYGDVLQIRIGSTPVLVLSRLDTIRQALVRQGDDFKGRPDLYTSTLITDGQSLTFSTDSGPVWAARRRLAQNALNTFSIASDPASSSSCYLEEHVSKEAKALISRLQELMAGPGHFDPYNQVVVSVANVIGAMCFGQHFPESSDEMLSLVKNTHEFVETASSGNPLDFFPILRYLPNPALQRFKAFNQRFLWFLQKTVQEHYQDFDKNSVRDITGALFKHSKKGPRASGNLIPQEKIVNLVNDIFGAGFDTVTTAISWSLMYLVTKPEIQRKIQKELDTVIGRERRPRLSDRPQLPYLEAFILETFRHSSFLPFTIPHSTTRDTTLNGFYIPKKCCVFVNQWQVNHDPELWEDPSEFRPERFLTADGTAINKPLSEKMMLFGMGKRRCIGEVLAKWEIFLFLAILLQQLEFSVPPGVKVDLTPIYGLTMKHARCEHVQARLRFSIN
# Method in brief: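 Human CYP1A2 (20nM) demethylated Luciferin-ME at its Km (100uM) in 100mM KPO4. After 10 min compound preincubation, NADPH regeneration ran the reaction 60 min at room temperature. Luciferin was read by luminescence, normalized to 57 uM furafylline.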
# [8] = biological target: Glucocorticoid receptor (Homo sapiens) (UniProt P04150); assay: GR-EFC Redistribution (AID 451; calls by dose curve; also: potency is read from the fitted curve at half-maximal effect); conditions: CHO-K1 GR-EFC translocation, beta-gal luminescence, 2 h
# Method in brief: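 CHO-K1 cells expressing nuclear EA and GR-ED fragments of b-gal; compounds titrated up to 46 uM final, 2 h at 37 C. GR nuclear translocation read as complemented b-gal luminescence after 1 h RT detection.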
# [9] = Cell Viability - BJ (AID 421; calls by dose curve;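 also: potency is read from the fitted curve at half-maximal effect; cells exposed to compound for 40 hours at 37 °C before readout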); conditions: BJ fibroblast viability, qHTS
# Method in brief: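 Luminescent ATP signal (CellTiter-Glo, 20 min at room temperature) served as the read-out of viable BJ cells after 40 hours of compound treatment. Responses were scaled between DMSO and 100 uM tamoxifen, and AC50 values were obtained by Hill modeling.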
# [10] = NFAT Signaling Pathway (AID 444); conditions: Jurkat NFAT-bla M1, carbachol, beta-lactamase ratio, 5 h;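 also: carbachol stimulus at about its EC50 of 1 µM final; % is scaled to controls: 0 for no effect and ±100 for the full control effect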
# Method in brief: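 Jurkat cells with NFAT-driven β-lactamase reporter and co-expressed M1 receptor, stimulated with carbachol (final 1 uM, ~EC50), compound titration, 5 h at 37 °C. CCF4 loaded 1 h at RT; 460/530 nm ratio gave %activity and AC50.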
compound,measurement,setting,value
CCCOc1ccc2nc(NC(=O)OC)[nH]c2c1,outcome,[1],inactive
same,outcome,[2],inactive
same,Potency,[3],> 20.6 µM
CC(C)(S)[C@@H](N)C(=O)O,outcome,[1],inactive
same,outcome,[2],inactive
same,Potency,[3],> 20.6 µM
CN(C)c1ccc2nc3ccc(=[N+](C)C)cc-3sc2c1,Potency,[4],35.6 µM (active)
same,Potency,[5],4.17 µM (active)
same,Potency,[6],37.8 µM (active)
CCN(CC)C(=S)SSC(=S)N(CC)CC,Potency,[7],6.31 µM (active) and 1.58 µM (active)
same,Potency,[3],> 46 µM and > 20.6 µM
same,Potency,[8],> 46 µM and > 20.6 µM
CCCCC(CC)COC(=O)C(C#N)=C(c1ccccc1)c1ccccc1 (stereo not given),Potency,[9],> 92 µM
same,Potency,[4],> 92 µM
same,Potency,[5],> 92 µM
same,Potency,[6],> 92 µM
CC(=O)N1CCN(c2ccc(OC[C@H]3CO[C@](Cn4ccnc4)(c4ccc(Cl)cc4Cl)O3)cc2)CC1,Potency,[3],> 46 µM
same,Potency,[8],> 46 µM
CC(C)[N+]1(C)[C@@H]2CC[C@H]1CC(OC(=O)C(CO)c1ccccc1)C2 (stereo not given in full),outcome,[1],inactive
same,"activity change, negative = inhibition",[10]; at 17.2 µM (top of the series),-79.9% (active)
same,outcome,[2],inactive
COC(=O)[C@H](Cc1ccccc1)NC(=O)[C@@H](N)CC(=O)O (H-Asp-Phe-OMe),Potency,[9],> 92 µM
same,Potency,[4],> 92 µM
same,Potency,[5],> 92 µM
same,Potency,[6],> 92 µM
CCOC(=O)C1=C(O)C(=O)N(Cc2ccccc2)C1,Potency,[7],1 µM (active)
same,Potency,[3],> 46 µM
same,Potency,[8],> 46 µM
CN(C)CCCC1(c2ccc(F)cc2)OCc2cc(C#N)ccc21 (stereo not given),outcome,[1],inactive
same,outcome,[2],inactive
same,Potency,[3],> 20.6 µM
Oc1ccc(OCc2ccccc2)cc1,Potency,[7],1.58 µM (active)
same,"activity change, negative = inhibition",[10]; at 17.2 µM (top of the series),-7.24%
same,outcome,[2],inactive
same,Potency,[3],> 20.6 µM
same,Potency,[8],> 20.6 µM
O=C(NCC1CCCCN1)c1cc(OCC(F)(F)F)ccc1OCC(F)(F)F (stereo not given),outcome,[1],inactive
same,"activity change, negative = inhibition",[10]; at 17.2 µM (top of the series),-8.46%
same,outcome,[2],inactive
COc1cc2nc(N3CCN(C(=O)C4CCCO4)CC3)nc(N)c2cc1OC (stereo not given),outcome,[1],inactive
same,outcome,[2],inactive
same,Potency,[3],> 20.6 µM
Nc1cc(C(Cl)=C(Cl)Cl)c(S(N)(=O)=O)cc1S(N)(=O)=O,outcome,[1],inactive
same,"activity change, negative = inhibition",[10]; at 17.2 µM (top of the series),-0.14%
same,outcome,[2],inactive
same,Potency,[3],> 20.6 µM
same,Potency,[8],> 20.6 µM
CC1Cc2ccccc2N1NC(=O)c1ccc(Cl)c(S(N)(=O)=O)c1 (stereo not given),outcome,[1],inactive
same,"activity change, negative = inhibition",[10]; at 17.2 µM (top of the series),6.17%
same,outcome,[2],inactive
COc1cc(OC)c(C(=O)CCCN2CCCC2)c(OC)c1,outcome,[1],inactive
same,outcome,[2],inactive
same,Potency,[3],> 20.6 µM
same,Potency,[8],> 20.6 µM
Nc1nc(Cl)nc2c1ncn2[C@H]1C[C@H](O)[C@@H](CO)O1,outcome,[1],inactive
same,"activity change, negative = inhibition",[10]; at 17.2 µM (top of the series),16.6% and 27.4%
same,outcome,[2],inactive
same,Potency,[3],> 20.6 µM
CNC[C@H](O)c1ccc(O)c(O)c1,outcome,[1],inactive
same,"activity change, negative = inhibition",[10]; at 38 µM (top of the series),1.71% and -6.16%
same,outcome,[2],inactive
O=C(NCCO[N+](=O)[O-])c1cccnc1,Potency,[7],inactive
same,Potency,[3],> 46 µM
same,Potency,[8],> 46 µM
Cc1cccc(CN2CCN(C(c3ccccc3)c3ccc(Cl)cc3)CC2)c1 (stereo not given),outcome,[1],inactive
same,outcome,[2],inactive
same,Potency,[3],> 20.6 µM
CS(=O)(=O)OCCCCOS(C)(=O)=O,Potency,[9],> 92 µM
same,Potency,[4],> 92 µM
same,Potency,[5],> 92 µM
same,Potency,[6],> 92 µM
COc1ccc2cc([C@H](C)C(=O)O)ccc2c1,outcome,[1],inactive
same,"activity change, negative = inhibition",[10]; at 17.2 µM (top of the series),-15.8% and 6.69% and 9.43%
same,"activity change, negative = inhibition",[10]; at 38 µM (top of the series),0.0959%
same,outcome,[2],inactive
O=C1NC(=O)C(c2ccccc2[N+](=O)[O-])=C1Nc1ccc(O)c(Cl)c1,Potency,[7],7.94 µM (active)
same,"activity change, negative = inhibition",[10]; at 38 µM (top of the series),-15.2%
same,outcome,[2],inactive
same,Potency,[3],> 46 µM
same,Potency,[8],> 46 µM
CCN(CC)CCOc1ccc(Cc2ccccc2)cc1,Potency,[7],12.6 µM (active)
same,Potency,[3],> 46 µM
same,Potency,[8],> 46 µM
CCCCN(CCCC)CCC(O)c1cc2c(Cl)cc(Cl)cc2c2cc(C(F)(F)F)ccc12 (stereo not given),outcome,[1],inactive
same,"activity change, negative = inhibition",[10]; at 17.2 µM (top of the series),14.4%
same,outcome,[2],inactive
same,Potency,[3],> 20.6 µM
same,Potency,[8],> 20.6 µM
COC(=O)C1=C(C)NC(C)=C(C(=O)OC(C)C)C1c1cccc2nonc12 (stereo not given),Potency,[7],31.6 µM (active)
same,Potency,[3],> 46 µM
same,Potency,[8],> 46 µM
C[C@H](Cc1ccc(O)c(O)c1)[C@@H](C)Cc1ccc(O)c(O)c1,Potency,[7],31.6 µM (active)
same,Potency,[3],> 46 µM
same,Potency,[8],> 46 µM
Cc1cc(O)c2c(c1)C(=O)c1cc(O)cc(O)c1C2=O,Potency,[7],3.16 µM (active) and 398 nM (active)
same,Potency,[9],> 92 µM
same,Potency,[6],> 92 µM
same,"activity change, negative = inhibition",[10]; at 38 µM (top of the series),7.8%
same,Potency,[3],> 46 µM
same,Potency,[8],> 46 µM
